Results filed as inconclusive are left out. Calls of active or inactive are those of the source. Calls follow the shape of the dose curve; as a rule, active = well fitted curve in the direction sought with a large enough effect in the repeat runs; inconclusive = weak or mixed curves; inactive = no such curve, though single readings can be large; an effect the other way counts as inactive or inconclusive.
Legend:
[1] = A CellTox Green Cytotoxicity Assay to monitor cytotoxicity in HEK293 cells - 40 hour (AID 1224871); also: nearly all actives have a fitted effect of over 45% in size; also: potency is read from the fitted curve at half-maximal effect
Outline: (§1)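 Fluorescence intensity, read at 0, 8, 16, 24, 32 and 40 h of compound treatment, reflected dye binding to DNA of dead HEK293 cells; compounds (23 nL, DMSO) were added 5 h after plating cells with reagent.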

[2] = qHTS RealTime-Glo MT Cell Viability Assay in HEK293 cells - 16 hour (AID 1224872); also: nearly all actives have a fitted effect of over 50% in size; also: potency is read from the fitted curve at half-maximal effect
Outline: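 Homogeneous bioluminescent viability format in HEK293 cells (600 cells/well). Following 5 h at 37 C/5% CO2, 23 nL compound was pintooled; the signal was measured repeatedly during 40 h incubation.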

[3] = qHTS RealTime-Glo MT Cell Viability Assay in HepG2 cells - 8 hour (AID 1224873); also: nearly all actives have a fitted effect of over 55% in size
Outline: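 HepG2 cells (600/well) mixed with RealTime-Glo MT reagent, settled 5 h at 37 C/5% CO2 before compound addition. Nonlytic NanoLuc luminescence from viable-cell prosubstrate reduction read repeatedly during 40 h treatment at 37 C.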

[4] = qHTS RealTime-Glo MT Cell Viability Assay in HEK293 cells - 40 hour (AID 1224874); conditions: RealTime-Glo luminescence; max response: active compounds read low; also: nearly all actives have a fitted effect of over 50% in size; also: potency is read from the fitted curve at half-maximal effect
Outline: (§2)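 Viable HEK293 cells reduce a cell-permeant prosubstrate; the product diffuses out and is consumed by NanoLuc in the medium to give light. Compounds went in after a 5 h incubation and plates were read over the treatment course.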

[5] = A CellTox Green Cytotoxicity Assay to monitor cytotoxicity in HEK293 cells - 24 hour (AID 1224875); also: series mostly up to about 77 µM; nearly all actives have a fitted effect of over 45% in size
Outline: as §1

[6] = A CellTox Green Cytotoxicity Assay to monitor cytotoxicity in HepG2 cells - 16 hour (AID 1224876); also: nearly all actives have a fitted effect of over 45% in size
Outline: (§3)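 Using 1536-well format, dye-containing HepG2 suspension was seeded, allowed 5 h at 37 C/5% CO2, dosed by pintool with compounds, positive and negative controls, and imaged for fluorescence across 40 h.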

[7] = qHTS RealTime-Glo MT Cell Viability Assay in HepG2 cells - 32 hour (AID 1224877); also: nearly all actives have a fitted effect of over 55% in size
Outline: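 Cell number in HepG2 cultures estimated from NanoLuc luminescence generated by metabolic reduction of a prosubstrate by living cells. The homogeneous, nonlytic format allowed repeated reads at 0, 8, 16, 24, 32 and 40 h of compound exposure.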

[8] = A CellTox Green Cytotoxicity Assay to monitor cytotoxicity in HepG2 cells - 24 hour (AID 1224878); also: nearly all actives have a fitted effect of over 45% in size
Outline: as §3

[9] = A CellTox Green Cytotoxicity Assay to monitor cytotoxicity in HepG2 cells - 40 hour (AID 1224879); also: nearly all actives have a fitted effect of over 40% in size
Outline: as §3

[10] = qHTS RealTime-Glo MT Cell Viability Assay in HEK293 cells - 0 hour (AID 1224880)
Outline: as §2
% is scaled to controls: 0 for no effect and ±100 for the full control effect.

OCCc1ccccn1
inactive: Potency [1] | Potency [2] | outcome [3] | max response [4] 3.13% | outcome [5] | outcome [6] | Potency [7] | outcome [8] | Potency [9] | Potency [10]

c1coc(CNc2ncnc3nc[nH]c23)c1
inactive: Potency [1] | Potency [2] | outcome [3] | max response [4] -15.6% | outcome [5] | outcome [6] | Potency [7] | outcome [8] | Potency [9] | Potency [10]

O=[N+]([O-])c1ccc(/C=N\O)o1
inactive: Potency [1] | Potency [2] | outcome [3] | max response [4] 4.52% | outcome [5] | outcome [6] | Potency [7] | outcome [8] | Potency [9] | Potency [10]

CCN(Cc1ccccc1)c1ccccc1
inactive: outcome [3] | outcome [5] | outcome [6] | Potency [7] | outcome [8] | Potency [9] | Potency [10]
active: Potency [1] 43.1 µM | Potency [2] 19.3 µM | Potency [4] 21.6 µM

CCCCCCCCN1CCCC1=O
inactive: Potency [1] | Potency [2] | outcome [3] | max response [4] -3.59% | outcome [5] | outcome [6] | Potency [7] | outcome [8] | Potency [9] | Potency [10]

Cc1ccnc(NS(=O)(=O)c2ccc(N)cc2)n1
inactive: Potency [1] | Potency [2] | outcome [3] | max response [4] 6.66% | outcome [5] | outcome [6] | Potency [7] | outcome [8] | Potency [9] | Potency [10]

C[C@H]1C[C@H]2[C@@H]3CCC4=CC(=O)C=C[C@]4(C)[C@H]3C(=O)C[C@]2(C)[C@@]1(O)C(=O)CO
inactive: Potency [1] | Potency [2] | outcome [3] | max response [4] 0.535% | outcome [5] | outcome [6] | Potency [7] | outcome [8] | Potency [9] | Potency [10]

CO[C@@]1(NC(=O)C(C(=O)O)c2ccc(O)cc2)C(=O)N2C(C(=O)O)=C(CSc3nnnn3C)CO[C@@H]21 (some centres not stated)
inactive: Potency [1] | Potency [2] | outcome [3] | max response [4] 11.1% | outcome [5] | outcome [6] | Potency [7] | outcome [8] | Potency [9] | Potency [10]

CCCCCC(=O)OCCc1ccccc1
inactive: Potency [1] | Potency [2] | outcome [3] | max response [4] 5.56% | outcome [5] | outcome [6] | Potency [7] | outcome [8] | Potency [9] | Potency [10]

CCOc1c(N2CCOCC2)cnn(C)c1=O
inactive: Potency [1] | Potency [2] | outcome [3] | max response [4] 3.38% | outcome [5] | outcome [6] | Potency [7] | outcome [8] | Potency [9] | Potency [10]

Clc1cc(Cl)c(Cl)nc1Cl
inactive: Potency [1] | Potency [2] | outcome [3] | max response [4] -11.7% | outcome [5] | outcome [6] | Potency [7] | outcome [8] | Potency [9] | Potency [10]

Clc1cc(Cl)cc(Cl)c1
inactive: Potency [1] | Potency [2] | outcome [3] | max response [4] 12.7% | outcome [5] | outcome [6] | Potency [7] | outcome [8] | Potency [9] | Potency [10]

CN(C)C(=O)Oc1ccc[n+](C)c1
inactive: Potency [1] | Potency [2] | outcome [3] | max response [4] 5.97% | outcome [5] | outcome [6] | Potency [7] | outcome [8] | Potency [9] | Potency [10]

NC(=O)NC1N=C([O][Al])NC1=O (configuration not stated)
inactive: Potency [1] | Potency [2] | outcome [3] | max response [4] 1.53% | outcome [6] | Potency [7] | outcome [8] | Potency [9] | Potency [10]

O=C(O)CCCC[P+](c1ccccc1)(c1ccccc1)c1ccccc1
inactive: Potency [1] | Potency [2] | outcome [3] | max response [4] -10.4% | outcome [5] | Potency [7] | Potency [10]

CC(C)(C)c1ccc(-c2ccc(C(C)(C)C)cc2)cc1
inactive: Potency [1] | Potency [2] | outcome [3] | max response [4] -2.15% | outcome [5] | outcome [6] | Potency [7] | outcome [8] | Potency [10]

CCOCC(C)O (configuration not stated)
inactive: Potency [1] | Potency [2] | outcome [3] | max response [4] -1.56% | outcome [6] | Potency [7] | outcome [8] | Potency [9] | Potency [10]

COc1cc(C)nc(-n2nc(C)cc2OC)n1
inactive: Potency [1] | Potency [2] | outcome [3] | max response [4] -0.0998% | outcome [5] | outcome [6] | Potency [7] | outcome [8] | Potency [9] | Potency [10]

NC(=O)N1c2ccccc2CC(=O)c2ccccc21
inactive: Potency [1] | Potency [2] | outcome [3] | max response [4] 2.12% | outcome [6] | Potency [7] | outcome [8] | Potency [9]

Reference: PubChem BioAssay (Tox21)
